Test results taken from PubChem BioAssay (NCATS).
Inconclusive results are not listed. Calls of active or inactive are those of the source. Unless noted, the call rests on the fitted dose curve; in most records, active means well fitted curve in the direction sought with a large enough effect; inconclusive means small, poorly fitted or top-dose-only effect, or another doubt; inactive means no such curve, though single readings can be large; an effect the other way counts as inactive or inconclusive.

What was measured:
[1] = target: Cytochrome P450 1A2 (Homo sapiens) (UniProt P05177); assay: p450-cyp1a2 (AID 410; calls by dose curve; further: potency means the concentration at half of the fitted maximal effect;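 on activity change, negative = inhibition: -100% = full effect of reference inhibitor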)
Sequence of Cytochrome P450 1A2 (Homo sapiens) (P05177 whole entry, looked up): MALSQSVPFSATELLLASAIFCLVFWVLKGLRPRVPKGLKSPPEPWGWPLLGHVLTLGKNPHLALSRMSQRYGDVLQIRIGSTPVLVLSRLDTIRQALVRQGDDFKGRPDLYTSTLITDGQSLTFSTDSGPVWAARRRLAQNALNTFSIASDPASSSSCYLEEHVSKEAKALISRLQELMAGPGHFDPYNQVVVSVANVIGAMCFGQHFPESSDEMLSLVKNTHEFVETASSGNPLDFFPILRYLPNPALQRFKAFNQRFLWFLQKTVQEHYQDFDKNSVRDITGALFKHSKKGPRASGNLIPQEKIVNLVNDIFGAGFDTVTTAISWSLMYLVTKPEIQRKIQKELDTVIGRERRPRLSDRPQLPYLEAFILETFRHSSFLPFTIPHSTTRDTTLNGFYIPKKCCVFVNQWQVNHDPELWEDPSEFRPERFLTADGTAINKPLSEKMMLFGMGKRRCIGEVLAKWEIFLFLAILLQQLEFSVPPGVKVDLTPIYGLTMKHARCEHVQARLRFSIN
In short: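 20nM CYP1A2, 100uM Luciferin-ME (=Km), 100mM KPO4; cpd 10 min RT; +NADPH regen, 60 min RT; stop/detect 20 min; luminescence. Normalized to furafylline 57 uM = full inhibition.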

[2] = NFAT Signaling Pathway (AID 444; active means well fitted curve in either direction with a large enough effect, not every such curve was filed as active;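 further: carbachol stimulus at about its EC50 of 1 µM final; on the % scale 0 is the no-effect control and ±100 the full control effect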); conditions: Jurkat NFAT-bla M1, carbachol, beta-lactamase ratio, 5 h; at 7.69 µM (top of the series) unless noted
In short: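 Read-out: CCF4 FRET ratio (460 nm/530 nm) after 1 h RT dye loading, used for %activity and AC50 from titration series. Cells: Jurkat NFAT-β-lactamase/M1 line, treated with compound plus 1 uM carbachol for 5 h, 37 °C.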

[3] = Stat Signaling Pathway (AID 446; active means well fitted curve in either direction with a large enough effect, not every such curve was filed as active;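 further: ME-180 cervical cancer cells given 40 pM IL-6 alongside compound; SIE-controlled beta-lactamase reporter measured as 460/530 nm FRET emission ratio; on the % scale 0 is the no-effect control and ±100 the full control effect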); conditions: ME-180 SIE beta-lactamase reporter, IL-6 stimulated, 5 h; at 7.69 µM (top of the series) unless noted
In short: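 Normalization used AC90 stimulation (300 pM IL-6) and AC90 inhibition (125 nM pan-JAK inhibitor at 40 pM IL-6). The underlying signal is SIE-driven beta-lactamase in ME-180 cells after 5 h IL-6 exposure with compound.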

[4] = target: Glucocorticoid receptor (Homo sapiens) (UniProt P04150); assay: GR-GFP Redistribution (AID 450;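 active means compounds whose dose series gives a full or clear partial fitted curve of increased nuclear translocation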; further: potency means the concentration at half of the fitted maximal effect); conditions: U2OS GR-GFP nuclear translocation, laser cytometry, 2 h
Sequence of Glucocorticoid receptor (Homo sapiens) (P04150 whole entry, looked up, the tested form may be a part): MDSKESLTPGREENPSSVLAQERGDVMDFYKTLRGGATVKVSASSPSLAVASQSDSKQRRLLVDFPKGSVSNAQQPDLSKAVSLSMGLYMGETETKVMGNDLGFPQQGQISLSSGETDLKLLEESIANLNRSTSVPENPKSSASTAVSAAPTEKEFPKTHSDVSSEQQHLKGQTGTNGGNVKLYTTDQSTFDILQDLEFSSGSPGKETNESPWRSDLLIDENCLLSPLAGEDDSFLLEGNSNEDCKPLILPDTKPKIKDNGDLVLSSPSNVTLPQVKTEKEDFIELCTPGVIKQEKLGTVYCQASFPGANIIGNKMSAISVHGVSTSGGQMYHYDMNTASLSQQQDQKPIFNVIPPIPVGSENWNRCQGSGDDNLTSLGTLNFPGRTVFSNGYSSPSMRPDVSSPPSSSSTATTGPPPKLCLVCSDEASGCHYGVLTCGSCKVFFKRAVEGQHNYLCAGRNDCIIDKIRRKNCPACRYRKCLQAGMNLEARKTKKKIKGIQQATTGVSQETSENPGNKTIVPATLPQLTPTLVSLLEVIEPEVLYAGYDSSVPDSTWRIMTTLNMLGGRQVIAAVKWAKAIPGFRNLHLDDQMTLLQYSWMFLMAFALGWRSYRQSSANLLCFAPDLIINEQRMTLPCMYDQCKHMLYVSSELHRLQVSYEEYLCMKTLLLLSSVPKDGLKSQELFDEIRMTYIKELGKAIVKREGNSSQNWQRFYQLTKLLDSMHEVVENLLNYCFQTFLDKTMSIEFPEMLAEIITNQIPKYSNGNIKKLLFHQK

[5] = target: Glucocorticoid receptor (Homo sapiens) (UniProt P04150); assay: GR-EFC Redistribution (AID 451; calls by dose curve; further: potency means the concentration at half of the fitted maximal effect); conditions: CHO-K1 GR-EFC translocation, beta-gal luminescence, 2 h
In short: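 Translocation of GR-ED fusion to nuclear EA restores b-gal, read by luminescence after 1 h room-temperature detection. Engineered CHO-K1 biosensor cells, 1,000/well, exposed 2 h at 37 C to titrations up to 46 uM final.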

[6] = target: Mitogen-activated protein kinase 10 (Mus musculus) (UniProt Q61831); assay: JNK3 AlphaScreen Assay (AID 530; active means well fitted curve in either direction with a large enough effect, not every such curve was filed as active;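 further: kinase came from lysate of stimulated human HepG2 cells; signal reports phosphorylation of biotinylated GST-cJun 1-79 at Ser73 with 10 µM ATP; on the % scale 0 is the no-effect control and ±100 the full control effect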)
In short: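 Kinase buffer: 20 mM Tris-HCl pH 7.6, 10 mM MgCl2, 1 mM DTT, 0.1 mM Na3VO4, 0.01% Tween-20; ATP 10 uM. Substrate biotin-GST-cJun(1-79), enzyme from activated HepG2 lysates. Detection by Ser73 phospho-antibody AlphaScreen.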

[7] = target: Cytochrome P450 3A4 (Homo sapiens) (UniProt P08684); assay: qHTS Assay for Activators of Cytochrome P450 3A4 (AID 885); further: nearly all actives have a fitted effect of over 65% in size
Sequence of Cytochrome P450 3A4 (Homo sapiens) (P08684 whole entry, looked up): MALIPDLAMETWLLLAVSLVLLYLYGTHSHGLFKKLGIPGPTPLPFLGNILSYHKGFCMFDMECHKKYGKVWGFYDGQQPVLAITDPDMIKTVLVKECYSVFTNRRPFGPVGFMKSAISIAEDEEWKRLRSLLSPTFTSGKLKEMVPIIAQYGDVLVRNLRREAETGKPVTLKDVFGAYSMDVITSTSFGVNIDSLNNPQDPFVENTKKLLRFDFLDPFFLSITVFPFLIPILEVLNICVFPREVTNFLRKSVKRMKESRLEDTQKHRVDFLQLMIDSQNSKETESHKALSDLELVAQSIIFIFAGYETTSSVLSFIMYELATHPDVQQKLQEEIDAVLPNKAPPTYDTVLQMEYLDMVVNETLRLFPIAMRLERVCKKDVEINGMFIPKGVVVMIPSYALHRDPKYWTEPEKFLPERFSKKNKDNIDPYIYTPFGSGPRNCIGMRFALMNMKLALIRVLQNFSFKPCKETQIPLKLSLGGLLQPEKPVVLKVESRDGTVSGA
In short: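 Human CYP3A4 dealkylates Luciferin-PPXE to luciferin, which luciferase detection converts to light. Substrate was at its KM (25uM), buffer 200mM KPO4, reaction 60 min at RT.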

[8] = qHTS Assay for Lipid Storage Modulators (AID 1519; calls by dose curve); conditions: Drosophila S3 cells, BODIPY lipid droplet/cell ratio, laser cytometry, cells loaded with oleic acid
In short: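 Cells seeded at 5,000 per well were treated with compounds over a concentration series and loaded with oleic acid (400 uM, as added). Lipid droplet fluorescence (488 nm excitation, 500-530 nm channel) was read by laser-scanning cytometry and normalized to 20 uM Triacsin C.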

[9] = target: Dual specificity protein kinase CLK4 (Homo sapiens) (UniProt Q9HAZ1); assay: qHTS Assay for Inhibitors of CDC-like Kinase 4 (ADP-FP Assay) (AID 1795); further: nearly all actives have a fitted effect of over 60% in size; further: potency means the concentration at half of the fitted maximal effect
Sequence of Dual specificity protein kinase CLK4 (Homo sapiens) (Q9HAZ1 whole entry, looked up): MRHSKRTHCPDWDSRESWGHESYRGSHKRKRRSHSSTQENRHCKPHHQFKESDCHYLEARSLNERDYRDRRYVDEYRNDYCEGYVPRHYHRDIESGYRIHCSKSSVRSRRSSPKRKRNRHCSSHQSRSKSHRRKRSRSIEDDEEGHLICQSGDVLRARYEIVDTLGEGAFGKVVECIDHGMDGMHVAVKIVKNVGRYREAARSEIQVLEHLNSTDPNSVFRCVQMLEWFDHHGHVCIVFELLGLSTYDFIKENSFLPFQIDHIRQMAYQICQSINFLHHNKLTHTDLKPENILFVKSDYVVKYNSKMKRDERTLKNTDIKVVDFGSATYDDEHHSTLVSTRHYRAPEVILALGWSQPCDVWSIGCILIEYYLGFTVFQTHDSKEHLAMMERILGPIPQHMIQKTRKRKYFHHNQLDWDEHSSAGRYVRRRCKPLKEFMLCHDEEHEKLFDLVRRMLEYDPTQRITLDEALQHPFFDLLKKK
In short: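 Clk4 6.25 nM; RS peptide 100 uM; ATP 1 uM; 25 mM Tris pH 7.5, 10 mM MgCl2; 1 h reaction. ADP detected via antibody/orange tracer FP displacement; TG003 positive control.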

[10] = target: Ubiquitin carboxyl-terminal hydrolase 1 (Homo sapiens) (UniProt O94782); assay: Inhibitors of USP1/UAF1: Pilot qHTS (AID 504865);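 further: rhodamine fluorescence freed from ubiquitin-rhodamine substrate followed over time; top concentration of the series differs between compounds; on the % scale 0 is the no-effect control and ±100 the full control effect; nearly all actives have a fitted effect of over 35% in size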
Sequence of Ubiquitin carboxyl-terminal hydrolase 1 (Homo sapiens) (O94782 whole entry, looked up): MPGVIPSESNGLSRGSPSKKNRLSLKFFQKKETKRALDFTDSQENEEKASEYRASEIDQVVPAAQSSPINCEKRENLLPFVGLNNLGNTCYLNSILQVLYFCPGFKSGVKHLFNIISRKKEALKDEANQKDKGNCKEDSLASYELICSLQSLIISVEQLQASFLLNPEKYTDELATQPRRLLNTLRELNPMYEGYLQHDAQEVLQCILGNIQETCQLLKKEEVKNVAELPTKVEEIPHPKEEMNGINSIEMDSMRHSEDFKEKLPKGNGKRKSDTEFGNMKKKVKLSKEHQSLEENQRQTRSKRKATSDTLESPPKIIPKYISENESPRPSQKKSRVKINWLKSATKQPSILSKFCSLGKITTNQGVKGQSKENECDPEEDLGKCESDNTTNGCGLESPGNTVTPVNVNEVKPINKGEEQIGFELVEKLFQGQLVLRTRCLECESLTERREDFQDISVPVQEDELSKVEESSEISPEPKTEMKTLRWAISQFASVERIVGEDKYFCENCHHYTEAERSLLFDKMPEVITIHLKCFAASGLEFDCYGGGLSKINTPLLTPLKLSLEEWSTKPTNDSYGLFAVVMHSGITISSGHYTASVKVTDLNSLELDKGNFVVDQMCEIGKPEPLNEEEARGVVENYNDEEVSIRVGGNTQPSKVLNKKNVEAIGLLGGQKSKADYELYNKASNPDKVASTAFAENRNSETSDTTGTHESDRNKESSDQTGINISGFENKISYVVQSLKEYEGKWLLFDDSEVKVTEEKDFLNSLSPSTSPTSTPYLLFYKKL
In short: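 In 50mM HEPES pH 7.8 containing 0.5mM EDTA, 1mM TCEP, 0.1 mg/ml BSA and 0.01% Tween-20, 1nM USP1/UAF1 is exposed to compound for 15 min, then Ub-Rho (150nM final) is added and fluorescence is read over time.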

[11] = Confirmatory qHTS for small molecule stabilizers of the endoplasmic reticulum resident proteome: Secreted ER Calcium Modulated Protein (SERCaMP) assay (AID 1508628); further: nearly all actives have a fitted effect of over 40% in size; further: potency means the concentration at half of the fitted maximal effect
In short: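 GLuc-SERCaMP-expressing SH-SY5Y cells, pretreated 16 h with compound, are challenged with thapsigargin to empty ER calcium stores; after 4 h, coelenterazine is added directly to the medium and luminescence is imaged.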

[12] = target: Lysosomal acid glucosylceramidase (Homo sapiens) (UniProt P04062); assay: Glucocerebrosidase-p2 (AID 348; in the data active means potency below about 10 µM; further: potency means the concentration at half of the fitted maximal effect); conditions: purified GBA, blue fluorogenic substrate, 40 min
Sequence of Lysosomal acid glucosylceramidase (Homo sapiens) (P04062 whole entry, looked up): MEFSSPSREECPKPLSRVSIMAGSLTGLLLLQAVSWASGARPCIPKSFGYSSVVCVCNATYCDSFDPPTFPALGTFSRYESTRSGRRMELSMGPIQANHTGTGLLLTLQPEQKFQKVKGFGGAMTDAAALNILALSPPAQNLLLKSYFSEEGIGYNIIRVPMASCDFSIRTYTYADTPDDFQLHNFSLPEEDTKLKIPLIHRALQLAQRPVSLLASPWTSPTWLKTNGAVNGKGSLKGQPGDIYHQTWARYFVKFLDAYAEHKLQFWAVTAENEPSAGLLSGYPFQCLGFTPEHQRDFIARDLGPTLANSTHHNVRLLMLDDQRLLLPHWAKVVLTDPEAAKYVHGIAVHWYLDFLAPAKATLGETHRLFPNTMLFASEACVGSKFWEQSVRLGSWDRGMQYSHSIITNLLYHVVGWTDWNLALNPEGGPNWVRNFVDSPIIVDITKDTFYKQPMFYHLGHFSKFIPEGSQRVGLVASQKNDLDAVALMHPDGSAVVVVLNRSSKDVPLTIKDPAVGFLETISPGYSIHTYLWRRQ
In short: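 Normal human glucocerebrosidase (0.2 nM) with blue fluorogenic substrate (80 uM final) in citrate/phosphate pH 5.9 with 10mM sodium taurocholate, 0.01% tween-20; 40 min RT, NaOH/glycine stop; fluorescence Ex 365/Em 440; AC50 from a titration from 0.6 nM upwards.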

[13] = AP1 Signaling Pathway (AID 357; active means well fitted curve in either direction with a large enough effect, not every such curve was filed as active;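 further: ME-180 reporter cells stimulated with EGF at its EC50 level; on the % scale 0 is the no-effect control and ±100 the full control effect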); conditions: ME-180 (cervical carcinoma) AP-1-bla reporter, EGF-induced, beta-lactamase ratio, 5 h; at 7.69 µM (top of the series) unless noted
In short: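 Titration-series screen for positive or negative modulators of EC50 EGF-induced signaling in ME-180 cells carrying an AP-1-driven beta-lactamase reporter. After 5 hours at 37 degrees Celsius, CCF4 460nm/530nm emission ratio gave %Activity; AC50 values derived.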

[14] = target: Dual specificity protein kinase CLK4 (Homo sapiens) (UniProt Q9HAZ1); assay: qHTS Assay for Inhibitors of CDC-like Kinase 4 (Kinase-Glo Assay) (AID 1770); further: potency means the concentration at half of the fitted maximal effect; nearly all actives have a fitted effect of over 65% in size
In short: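 Substrate mix (RS peptide 100 uM, ATP 1 uM) dispensed, compound pinned in, then Clk4 added to 25 nM final. Incubated 4.5 h at RT; Kinase-Glo reagent added, luminescence read after 5 min.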

[15] = target: Dual specificity protein kinase CLK4 (Homo sapiens) (UniProt Q9HAZ1); assay: qHTS Assay for Inhibitors of CDC-like Kinase 4 (ADP-Glo Assay) (AID 1771); further: potency means the concentration at half of the fitted maximal effect; nearly all actives have a fitted effect of over 70% in size
In short: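 25 nM Clk4, 100 uM RS peptide, 1 uM ATP (final); 2 mM MgCl2, 0.5 mM EGTA, 2.5 mM DTT, 0.01% Triton X-100; 1 hr RT. ADP-Glo readout: ATP depletion 45 min, conversion/luciferase 30 min, luminescence.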

[16] = target: 3',5'-cyclic-AMP phosphodiesterase 4B (Homo sapiens) (UniProt Q07343); assay: qHTS Assay for Inhibitors of PDE-IV (AID 607; active means well fitted activation curve with a large enough effect in the main read-out, with a control signal flat, not every such curve was filed as active; further: % of control where 0% means no effect)
Sequence of 3',5'-cyclic-AMP phosphodiesterase 4B (Homo sapiens) (Q07343 whole entry, looked up): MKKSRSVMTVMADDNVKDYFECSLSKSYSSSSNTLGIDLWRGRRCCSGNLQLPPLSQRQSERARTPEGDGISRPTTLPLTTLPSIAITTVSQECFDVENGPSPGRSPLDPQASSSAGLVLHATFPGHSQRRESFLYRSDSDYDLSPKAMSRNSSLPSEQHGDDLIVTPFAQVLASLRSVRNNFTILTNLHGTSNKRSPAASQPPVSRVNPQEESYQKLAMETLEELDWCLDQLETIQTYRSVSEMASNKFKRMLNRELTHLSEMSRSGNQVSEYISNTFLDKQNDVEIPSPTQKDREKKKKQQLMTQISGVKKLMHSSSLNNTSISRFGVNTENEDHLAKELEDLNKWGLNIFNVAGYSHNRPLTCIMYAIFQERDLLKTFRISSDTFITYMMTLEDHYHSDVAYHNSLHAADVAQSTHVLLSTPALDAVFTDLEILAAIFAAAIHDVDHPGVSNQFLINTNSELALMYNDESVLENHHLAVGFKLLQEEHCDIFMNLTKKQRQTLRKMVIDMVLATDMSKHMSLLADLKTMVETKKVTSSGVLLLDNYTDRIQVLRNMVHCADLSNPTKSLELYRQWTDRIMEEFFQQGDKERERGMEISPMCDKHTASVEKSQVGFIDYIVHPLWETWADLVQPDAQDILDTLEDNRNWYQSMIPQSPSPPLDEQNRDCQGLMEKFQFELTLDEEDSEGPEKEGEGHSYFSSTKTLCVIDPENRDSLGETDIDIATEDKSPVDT
In short: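 HEK293 ACTOne cells with CNG channel (1000/well), endogenous PDE4; membrane potential dye, compounds up to 22.9 uM final. Fluorescence Ex 535/Em 590; RO 20-1724 (100 uM final) as reference.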

[17] = Cell Viability qHTS for small molecule stabilizers of the endoplasmic reticulum resident proteome (AID 1508629); conditions: cell viability counter-screen, 100 nM thapsigargin for final 4 h
[18] = Counterscreen qHTS for small molecule stabilizers of the endoplasmic reticulum resident proteome: GLuc-NoTag assay (AID 1508627);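 further: SH-SY5Y cells given compound then 100 nM thapsigargin to empty ER calcium; 0% = thapsigargin alone and -100% = DMSO vehicle control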
In short: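 Counterscreen line: SH-SY5Y-GLuc-NoTag cells, treated with compound 19 hr before a 4 hr, 100 nM thapsigargin calcium depletion. Secreted Gaussia luciferase in the medium was measured by luminescence after coelenterazine was added (0.07x final), with cells unlysed.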

COc1ccc(CNc2ncnc3ccc(-c4cccc(C#N)c4)cc23)c(OC)c1
-6.85%: max response ([8]; measured here: cell count channel max response)
-11.4%: max response ([8]; measured here: lipid channel max response)
inactive: activity change, negative = inhibition [2] 16.5% | activity, negative = inhibition [3] -11.5% | Potency [4] > 46 µM | Potency [5] > 46 µM | outcome [6] | Potency [7] | activity change, negative = inhibition ([8]; at 57.5 µM (top of the series)) -0.414% | Potency [9] | Potency [10]
active: Potency [1] 3.16 µM | Potency [11] 28.2 µM

Cc1ccc(P(=O)(CSC(=N)N)c2ccc(C)cc2)cc1
inactive: Potency [11]

CN(C)c1ncc2ncc(=O)n(CCc3ccccc3)c2n1
inactive: Potency [12] > 11.4 µM | activity change, negative = inhibition [13] -21.4% | activity change, negative = inhibition [2] -10.8% | Potency [4] > 9.22 µM | Potency [5] > 46 µM | outcome [6] | Potency [10]
active: Potency [1] 0.794 µM | Potency [14] 6.31 µM | Potency [15] 6.31 µM | Potency [9] 5.01 µM | Potency [11] 39.8 µM

O=C(c1cc(C(F)(F)F)cc(C(F)(F)F)c1)N1CCC2(CC1)CN(c1ccccn1)C2
inactive: activity change, negative = inhibition [13] -8.97% | Potency [1] | activity, negative = inhibition [3] -17.5% | Potency [5] > 46 µM | outcome [6] | Potency [16] | Potency [11] | max response [17] -18%
active: Potency [12] 0.37 µM

COCCn1c(=O)c(-c2ccccc2)nc2cnc(OCc3ccccc3)nc21
inactive: Potency [12] > 11.4 µM | activity change, negative = inhibition [13] -11.6% | activity change, negative = inhibition [2] 0.0505% | activity, negative = inhibition [3] -5.1% | Potency [5] > 46 µM | Potency [16]
active: Potency [11] 39.8 µM

N#CCCn1c(=O)c(CCc2ccccc2)nc2cnc(OCc3ccccc3)nc21
inactive: Potency [12] > 11.4 µM | activity change, negative = inhibition [13] -4.26% | activity change, negative = inhibition [2] -3.34% | activity, negative = inhibition [3] -0.503% | Potency [4] > 9.22 µM | Potency [5] > 46 µM | Potency [7]
active: Potency [1] 12.6 µM | Potency [11] 31.6 µM

COCCn1c(=O)c(-c2ccc(F)cc2)nc2cnc(OCc3ccccc3)nc21
inactive: Potency [12] > 11.4 µM | activity change, negative = inhibition [13] -23.2% | activity change, negative = inhibition [2] -6.09% | Potency [4] > 9.22 µM | Potency [5] > 46 µM | outcome [6] | Potency [16] | Potency [7] | Potency [18]

N#CCCn1c(=O)c(CCc2ccccc2)nc2cnc(Oc3cccc(Cl)c3)nc21
inactive: Potency [12] > 11.4 µM | activity change, negative = inhibition [2] -8.5% | Potency [4] > 9.22 µM | outcome [6] | Potency [16] | Potency [7] | max response [17] 7.03%

C=C1CCC[C@]2(C)C[C@H]3OC(=O)[C@H](CNCCc4ccccc4OC)C3CC12 (some centres undefined)
inactive: Potency [11] | max response [17] -12.1%
